Screening data deposited in PubChem by National Center for Advancing Translational Sciences (NCATS).
LmPK inhibitor = qHTS Assay for Inhibitors of Leishmania Mexicana Pyruvate Kinase (LmPK); purified LmPK, Kinase-Glo ATP luminescence, 1 h; Potency, µM (doses to about 57.5 µM), actives largely listed as inhibitors; actives 0.37% (n = 290,000)
Target sequence (Q27686 whole entry, looked up): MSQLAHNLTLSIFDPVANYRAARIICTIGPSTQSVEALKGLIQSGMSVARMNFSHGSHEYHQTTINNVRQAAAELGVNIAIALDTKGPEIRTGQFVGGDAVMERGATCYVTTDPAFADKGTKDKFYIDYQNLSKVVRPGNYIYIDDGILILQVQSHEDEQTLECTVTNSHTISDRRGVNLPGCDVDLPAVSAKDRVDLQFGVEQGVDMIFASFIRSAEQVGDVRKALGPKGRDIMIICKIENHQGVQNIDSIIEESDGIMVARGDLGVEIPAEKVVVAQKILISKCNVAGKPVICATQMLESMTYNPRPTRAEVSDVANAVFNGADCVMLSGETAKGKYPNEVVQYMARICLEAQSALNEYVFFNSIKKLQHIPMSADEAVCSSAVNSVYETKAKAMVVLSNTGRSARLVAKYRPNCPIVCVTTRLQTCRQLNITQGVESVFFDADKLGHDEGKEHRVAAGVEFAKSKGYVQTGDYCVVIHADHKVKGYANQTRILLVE
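Purified LmPK (0.1 nM) converted ADP (0.1 mM) to ATP with PEP (0.5 mM) in imidazole buffer pH 7.2 with KCl and MgCl2, 1 h at room temperature. ATP was read by Kinase-Glo luminescence; data normalized to uninhibited and no-enzyme controls.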
Pf growth 48h = Primary qHTS for delayed death inhibitors of the malarial parasite plastid, 48 hour incubation | Potency, µM (series often up to 28.7 µM), actives largely listed as inhibitors | AID 504832, 2011 | P. falciparum luciferase growth in erythrocytes, 48 h | actives 5.9% (n = 310,000)
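Compounds are pin-transferred into medium, infected erythrocytes (2% hematocrit, 0.1% parasitemia final) are added, and plates sit one parasite generation at 37 C in 5% CO2. Detection reagent is then added and luminescence measured.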
CHX counter = Cycloheximide Counterscreen for Small Molecule Inhibitors of Shiga Toxin; cell reporter, cycloheximide protein synthesis inhibition counterscreen; max response, %; actives 12% (n = 300,000); AID 2314, 2010; in the data active means max response mostly above about 13%, no sharp cut-off; inactive means mostly below about 14%; further: read at 38.3 µM for the half of the compounds with a filed dose
Pf growth 96h = Primary qHTS for delayed death inhibitors of the malarial parasite plastid, 96 hour incubation; actives 6.9% (n = 320,000); Potency, µM (doses to about 28.7 µM), hits mostly inhibitors; P. falciparum luciferase reporter growth, 96 h
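Erythrocytes infected with luciferase-expressing P. falciparum were dispensed at 2% hematocrit and 0.05% parasitemia (final), then incubated with compounds 96 hours at 37 C in 5% CO2. Luminescence after detection reagent addition reported growth.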
Shiga toxin inh = A qHTS for Small Molecule Inhibitors of Shiga Toxin; actives 9.2% (n = 290,000); AID 2315, 2010; inhibition, % at 38.7 µM; Vero cells, Shiga toxin protein synthesis inhibition reporter; in the data active means inhibition mostly above about 28%, no sharp cut-off; inactive means mostly below about 43%
A number is an active result; – = inactive; ? = inconclusive; · = no result given; [ ] = remark or other dose. Hits are enriched below; roughly 22% of the tested compounds scored in any of these assays. Unless noted, the call rests on the fitted dose curve; in most records, active means well fitted inhibition curve with a large enough effect; inconclusive means small, poorly fitted or top-dose-only effect, or another doubt; inactive means no such curve, though single readings can be large or run the other way.

SMILES | LmPK inhibitor | Pf growth 48h | CHX counter | Pf growth 96h | Shiga toxin inh
CCOC(=O)CN(C(=O)CSc1nnc(CNc2ccc(F)cc2)o1)c1ccccc1 | – | – | 21.9 | – | –
Cc1ccc2cccc(OC(=O)N3CCCC3)c2n1 | – | – | – | · | –
CN1CCc2c(sc3c2c(=O)n(-c2ccccc2)c2nnc(SCc4ccccc4)n32)C1 | – | 6.57µM | – | · | –
O=C1CCCN1CC(O)CS(=O)(=O)Cc1ccccc1Cl (centres undefined) | – | – | – | – | –
Cc1ccc(OCCOCCN2CCN(C)CC2)c([N+](=O)[O-])c1 | – | – | – | ? | –
CC(C)[n+]1ccn(C2=C([O-])c3ccccc3C(=O)/C2=N\S(=O)(=O)c2ccccc2)c1 | – | 6.6µM | – | ? | –
Cc1ccc(/C=N/NC(=O)c2nn(C)cc2Cl)cc1 | ? | – | 34 | – | 47
Cc1ccc(NC(=O)CSc2n[nH]c(-c3ccncc3)n2)cc1C | – | 12µM | – | – | –
CC1=C(C(=O)OC(C)C)C(c2cccs2)NC(=S)N1 (centres undefined) | – | – | – | ? | –
O=C(Nc1ccc(Br)cn1)c1ccc(Cl)s1 | – | – | 54.0 | – | 84.0
CC(C)CCNC(=S)Nc1ccc([N+](=O)[O-])cc1 | – | ? | 30 | – | –
OCc1cccc(Nc2ncnc3sc4c(c23)CCCCC4)c1 | – | – | – | – | –
O=C(CN1CCN(c2ccccn2)CC1)Nc1ccc([N+](=O)[O-])cc1C(=O)Nc1ccccc1F | – | ? | – | – | –
COc1ccc(NC(=O)CCS(=O)(=O)c2ccc3c(c2)oc(=O)n3C)cc1OC | – | – | – | ? | –
CC1(C)Oc2ccc(C(=O)Nc3ccccc3)cc2N(CC#N)C1=O | – | – | 18 | 2.9µM | 38
CN(CC(=O)Nc1cccc(F)c1)CC(=O)Nc1cccc(S(=O)(=O)N2CCCCCC2)c1 | – | ? | – | – | –
CC(C)c1nnc(NC(=O)CCC2CCCCC2)s1 | – | – | – | – | –
CCC1Sc2ccc(S(=O)(=O)CCC(=O)Nc3ccc(NC(C)=O)cc3)cc2NC1=O (centres undefined) | – | – | – | 6.57µM | –
COC(=O)c1cn(C(=O)c2ccccc2)c2ccccc12 | – | – | – | – | –
O=C(COC(=O)CSc1ccc(F)cc1)NC1CCCCCC1 | · | – | · | – | ·
CC(=O)O[C@]1(C(C)=O)CC[C@H]2[C@@H]3C=C(C)C4=CC(=O)CC[C@@H]4[C@H]3CC[C@@]21C | · | 13.1µM | · | ? | ·
O=C(NCCn1ccc2ccccc21)C1CCCCC1 | – | – | 18 | – | 24
CCOc1ccc(C2/C(=C(\O)c3ccc4c(c3)OCCO4)C(=O)C(=O)N2CCN2CCOCC2)cc1OC (centres undefined) | – | – | – | ? | –
O=C(CC1CCCCC1)Nc1ncn[nH]1 | – | – | – | 2.9µM | –
COCc1cc(S(=O)c2ccc(Cl)cc2)nc(C)n1 (centres undefined) | – | – | 16 | – | –
SMILES | LmPK inhibitor | Pf growth 48h | CHX counter | Pf growth 96h | Shiga toxin inh
CC1CC(C)CN(CCC(=O)Nc2ccc(Br)cc2)C1 (centres undefined) | – | – | – | 7.4µM | ·
CC(C)OCCCn1c(=S)[nH]c2ncccc2c1=O | – | – | – | – | –
O=C(N/N=C/c1ccccn1)c1cccc(S(=O)(=O)Nc2ccccc2Cl)c1 | – | ? | – | – | –
COc1cccc(CCc2nnc(CCC(=O)NCCC3CCCCO3)o2)c1 (centres undefined) | – | – | 18 | – | –
COc1ccccc1N1CCN(C(=O)CCCN2C(=O)c3cccc4cccc(c34)C2=O)CC1 | – | ? | – | – | –
COc1ccc(NC(=O)Nc2c(SC)nsc2SC)cc1 | – | – | – | ? | –
Cc1ccc(C2(C)NC(=O)N(CC(=O)N3CCN(C(=O)c4cccs4)CC3)C2=O)cc1 (centres undefined) | · | – | · | – | ·
Cc1ccc(NC(=O)COC(=O)C2CC2)cc1Cl | · | – | · | – | ·
COCC(C)NC(=O)c1cc2cccc([N+](=O)[O-])c2[nH]1 (centres undefined) | – | 5.22µM | – | ? | –
CCCC1=C(C(=O)OCC)C(c2sccc2C)n2ncnc2N1 (centres undefined) | – | ? | – | ? | –
O=C(COC(=O)c1c2c(nc3ccccc13)CCCCC2)c1ccc(Cl)s1 | – | – | – | ? | 78
Cc1ccc(NC(=O)COc2ccc(/C(N)=N/O)cc2)cc1C | – | – | – | – | 84
COC(=O)C(OC(=O)c1ccccc1)C(C)Br (centres undefined) | · | – | · | – | ·
COc1ccc(-c2nn(-c3ccccc3)cc2/C=N/NC(=O)c2cccc(S(=O)(=O)Nc3ccccc3Cl)c2)cc1 | – | 9.3µM | – | 2.9µM | –
COc1cccc2cc(C(=O)NCCc3ccccc3)c(=O)oc12 | – | – | 17 | – | –
O=C(CSc1ncccc1-c1nc2ccccc2[nH]1)NCc1ccco1 | – | – | 40 | –[5.75 µM] | 56
C/C(=N/OC(=O)CC(C)C)c1cc(-c2ccc(Cl)cc2)no1 | – | – | – | – | 124.3
COc1ccccc1/C=C/C(=O)Nc1ccc(S(=O)(=O)Nc2cc(C)on2)cc1 | – | – | – | ? | –
CC(C)c1ccc(NC(=O)C[n+]2ccn(C3=C([O-])c4ccccc4C3=O)c2)cc1 | – | – | – | – | –
Cc1cccnc1NC(=O)c1ccc(C(=O)c2ccccc2)cc1 | · | – | · | – | ·
Cc1ccc(NC(=O)c2sc(N)nc2C)cc1 | – | – | 36.8 | – | 53.9
O=C(Nc1ccccc1)c1cc(-c2ccccc2Cl)no1 | – | – | 47 | – | 122
COc1ccccc1OCc1cc(C(=O)N2CC3C[C@@H]4CC2C[C@H](C3)C4)no1 | – | ? | 51 | – | 76
Cc1ccccc1C(=O)Nc1ccc(Br)cn1 | ? | – | 49.1 | – | 90.5
Cc1nc(C(=O)NNC(=O)c2ccc(Cl)cc2)c(C(F)(F)F)o1 | – | ? | – | – | –
SMILES | LmPK inhibitor | Pf growth 48h | CHX counter | Pf growth 96h | Shiga toxin inh
C=C1CC2C3C=C(C)C4=CC(=O)CCC4(C)C3CCC2(C)[C@@]1(OC(C)=O)C(C)=O (some centres undefined) | · | ? | · | 10.7µM | ·
CCOC(=O)COc1c(/C=N\O)cc(Cl)cc1OC | – | – | – | – | –
CN(C)c1ccc(NC(=O)CC2NCCNC2=O)cc1 (centres undefined) | – | – | – | 0.208µM | –
Cc1cc(C(=O)NC2CCCc3c2cnn3-c2ccc(C)c(C)c2)n(C)n1 (centres undefined) | – | ? | – | ? | –
CCN(CC)S(=O)(=O)c1ccc(NC(=O)CN(c2ccc(OC)cc2OC)S(C)(=O)=O)cc1 | – | 9.3µM | – | – | –
O=C(CN1C(=O)NC2(CCCCC2)C1=O)NCc1ccc2c(c1)OCO2 | – | – | – | – | –
C/C(=N\Nc1ccc([N+](=O)[O-])cc1)c1ccc(N2CCOCC2)cc1 | – | – | – | – | –
COc1ccc(S(=O)(=O)N2CCN(C)CC2)cc1NC(=O)c1ccccc1 | – | – | – | ? | –
COc1ccccc1C(=O)NNC(=O)c1cccc(O)c1 | – | – | 23.4 | 6.57µM | –
Cc1ccc(NC(=O)c2ccc(C(=O)c3ccccc3)cc2)nc1 | · | – | · | – | ·
Cc1ccsc1C(=O)NCCc1ccc(S(N)(=O)=O)cc1 | – | – | – | – | –
CCOC(=O)c1c(C)n(CC(O)CN(C)C)c2cc(Br)c(OC)cc12 (centres undefined) | – | ? | – | ? | –
